In PubChem BioAssay (NCATS):
Where “and” joins values, the source holds several entries; their conditions need not be identical. Identical values can stand only once. Results filed as inconclusive are left out. Calls of active or inactive are those of the source. Calls follow the shape of the dose curve; as a rule, active = well fitted curve in the direction sought with a large enough effect; inconclusive = small, poorly fitted or top-dose-only effect, or another doubt; inactive = no such curve, though single readings can be large; an effect the other way counts as inactive or inconclusive.

Tests used:
[1] = test system: Es-2; assay: Primary qHTS to identify gynecologic anti-cancer compounds using libraries of approved drugs and bioactive compounds (AID 1345084); conditions: Gynecologic cancer cell panel viability, ATPlite luminescence, 48 h; series mostly up to 57.5 µM; also: nearly all actives have a fitted effect of over 55% in size
Procedure, shortened: (§1)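 In this quantitative HTS, cell killing is estimated from loss of ATP-dependent luciferase light. Cells see five compound concentrations over a 48 h exposure.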

[2] = test system: HeLa; assay: as above; conditions: Gynecologic cancer cell panel viability, ATPlite luminescence, 48 h; series mostly up to 57.5 µM
Procedure, shortened: as §1

[3] = test system: Hek293T; assay: as above; conditions: Gynecologic cancer cell panel viability, ATPlite luminescence, 48 h, control line for the selectivity index; series mostly up to 57.5 µM
Procedure, shortened: as §1

[4] = test system: OV90; assay: as above; conditions: Gynecologic cancer cell panel viability, ATPlite luminescence, 48 h; series mostly up to 57.5 µM
Procedure, shortened: as §1

[5] = test system: PA-1; assay: as above; conditions: Gynecologic cancer cell panel viability, ATPlite luminescence, 48 h; series mostly up to 57.5 µM
Procedure, shortened: as §1

[6] = test system: SKOV3; assay: as above; conditions: Gynecologic cancer cell panel viability, ATPlite luminescence, 48 h; series mostly up to 57.5 µM
Procedure, shortened: as §1

[7] = test system: Tov-21-G; assay: as above; conditions: Gynecologic cancer cell panel viability, ATPlite luminescence, 48 h; series mostly up to 57.5 µM
Procedure, shortened: as §1

[8] = test system: Tov112D; assay: as above; conditions: Gynecologic cancer cell panel viability, ATPlite luminescence, 48 h; series mostly up to 57.5 µM
Procedure, shortened: as §1

[9] = Drug repurposing screens with cells derived from glioblastoma tumor samples (AID 1345199); conditions: GBM patient neurospheres viability, ATP luminescence, 48 h; also: nearly all actives have a fitted effect of over 40% in size
Procedure, shortened: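 Primary testing used CD133+ neurospheres from four GBM patients, seven concentrations, 48 h exposure and ATP-based viability; confirmation added three slower-growing patient lines.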

[10] = test system: JEG-3; assay: Primary qHTS to identify gynecologic anti-cancer compounds using libraries of approved drugs and bioactive compounds (AID 1345084); conditions: Gynecologic cancer cell panel viability, ATPlite luminescence, 48 h; series mostly up to 57.5 µM; also: nearly all actives have a fitted effect of over 55% in size
Procedure, shortened: as §1

[11] = at 45.9 µM (top of the series), tumour line B
[12] = at 45.9 µM (top of the series), tumour line D
[13] = at 46 µM (top of the series), tumour line A
% is scaled to controls: 0 for no effect and ±100 for the full control effect; potency is read from the fitted curve at half-maximal effect.

NP(N)(=O)NC(=O)c1ccc(F)cc1
inactive: Potency [1] | Potency [2] | Potency [3] | Potency [4] | Potency [5] | Potency [6] | Potency [7] | Potency [8] | activity, negative = cell killing [9, 11] -10% | activity, negative = cell killing [9, 12] -14.8% | activity, negative = cell killing [9, 13] -25.8%

Clc1ccc(COC(Cn2ccnc2)c2ccc(Cl)cc2Cl)cc1 (stereo unspecified)
active: Potency [4] 17.8 µM | Potency [6] 28.2 µM | Potency ([9]; tumour line A) 2.24 µM | Potency ([9]; tumour line D) 12.6 µM
inactive: Potency [3]

NN=C(N)N
inactive: Potency [1] | Potency [2] | Potency [3] | Potency [4] | Potency [5] | Potency [6] | Potency [7] | Potency [8] | activity, negative = cell killing [9, 11] -4.67% | activity, negative = cell killing [9, 12] 9.02% | activity, negative = cell killing [9, 13] -2.8%

Clc1ccc(CCC(Cn2ccnc2)Sc2c(Cl)cccc2Cl)cc1 (stereo unspecified)
inactive: Potency [1] | Potency [2] | Potency [10] | Potency [7] | Potency [8] | activity, negative = cell killing ([9]; at 21.2 µM (top of the series), tumour line B) -25.1%
active: Potency ([9]; tumour line A) 1.12 µM

N#CC(C#N)=Cc1ccc(O)c(O)c1
inactive: Potency [1] | Potency [2] | Potency [3] | Potency [4] | Potency [6] | Potency [8]

N[C@@H](Cc1ccc(N(CCCl)CCCl)cc1)C(=O)O
inactive: Potency [2] | Potency [3] | Potency [10] | Potency [6] | Potency [7]

Cc1ccc2c(c1)C1CN(C)CCC1N2 (stereo unspecified)
inactive: Potency [1] | Potency [2] | Potency [3] | Potency [4] | Potency [5] | Potency [6] | Potency [7] | Potency [8] | activity, negative = cell killing [9, 11] -7.68% | activity, negative = cell killing [9, 12] -17.4%

C=C(C)[C@H]1Cc2c(ccc3c2O[C@@H]2COc4cc(OC)c(OC)cc4[C@@H]2C3=O)O1
active: Potency [3] 0.891 µM | Potency [5] 1.26 µM | Potency [6] 0.282 µM | Potency [7] 3.98 µM | Potency [8] 1.78 µM

Fc1ccc(C(OCCN2CCN(CCCc3ccccc3)CC2)c2ccc(F)cc2)cc1
active: Potency [4] 22.4 µM
inactive: Potency [10]

Cc1cc(SCc2sc(-c3ccc(C(F)(F)F)c(F)c3)nc2C)ccc1OCC(=O)O
inactive: Potency [1] | Potency [2] | Potency [3] | Potency [4] | Potency [5] | Potency [7] | Potency [8]

O=c1[nH]c2ccccc2n1C1CCN(CCCC(c2ccc(F)cc2)c2ccc(F)cc2)CC1
active: Potency ([9]; tumour line A) 2.82 µM | Potency ([9]; tumour line B) 8.91 µM | Potency ([9]; tumour line D) 5.62 µM
inactive: Potency [1] | Potency [2] | Potency [3] | Potency [5] | Potency [7] | Potency [8]

Oc1ccccc1-c1ccccc1
inactive: Potency [1] | Potency [2] | Potency [3] | Potency [4] | Potency [5] | Potency [6] | Potency [7] | Potency [8] | activity, negative = cell killing [9, 11] -14.5% | activity, negative = cell killing [9, 12] -15.4% | activity, negative = cell killing [9, 13] -19.2%

CCCC1CCCCN1 (stereo unspecified)
inactive: Potency [1] | Potency [2] | Potency [4] | Potency [5] | Potency [6] | Potency [7] | Potency [8] | activity, negative = cell killing [9, 11] -22.5% | activity, negative = cell killing [9, 12] -32.7%

CNC(=O)N1N=C(c2ccc(N)cc2)c2cc3c(cc2CC1C)OCO3 (stereo unspecified)
inactive: Potency [1] | Potency [5] | Potency [7]

CC(C)=CCOc1c2occc2cc2ccc(=O)oc12
active: Potency ([9]; tumour line A) 17.8 µM
inactive: Potency [1] | Potency [3] | Potency [4] | Potency [5] | Potency [7] | Potency [8] | activity, negative = cell killing [9, 11] -6.14% | activity, negative = cell killing [9, 12] -22.8%

COc1ccc2c(c1OC)CN1CCc3cc4c(cc3C1C2)OCO4 (stereo unspecified)
inactive: Potency [1] | Potency [2] | Potency [6] | Potency [7] | Potency [8]

CC[N+](CC)(CC)CC
inactive: Potency [1] | Potency [2] | Potency [3] | Potency [4] | Potency [5] | Potency [6] | Potency [7] | Potency [8] | activity, negative = cell killing [9, 11] -10.8% | activity, negative = cell killing [9, 12] -7.23% | activity, negative = cell killing [9, 13] -23.7%

C#CCOC(C(=O)OCCN(C)C)(c1ccccc1)c1ccccc1
inactive: Potency [1] | Potency [2] | Potency [3] | Potency [4] | Potency [5] | Potency [7] | Potency [8] | activity, negative = cell killing [9, 11] 3.88% | activity, negative = cell killing [9, 12] 1.28%

CC[C@@H](CO)NC(=O)[C@@H]1C=C2c3cccc4c3c(cn4C)C[C@H]2N(C)C1
inactive: Potency [1] | Potency [2] | Potency [3] | Potency [4] | Potency [5] | Potency [6] | Potency [7] | Potency [8]
active: Potency ([9]; tumour line A) 35.5 µM | Potency ([9]; tumour line B) 17.8 µM

CN(C)CCc1ccc(O)cc1
inactive: Potency [1] | Potency [2] | Potency [3] | Potency [5] | Potency [6] | Potency [7] | Potency [8] | activity, negative = cell killing [9, 11] -0.64% | activity, negative = cell killing [9, 12] -12.6%

CC1OC(C)OC(C)O1 (stereo unspecified)
inactive: Potency [1] | Potency [2] | Potency [3] | Potency [4] | Potency [5] | Potency [6] | Potency [7] | Potency [8] | activity, negative = cell killing [9, 11] 0.183% and 0.957% | activity, negative = cell killing [9, 12] -11.1% and -5.15% | activity, negative = cell killing [9, 13] -20.8% and 1.27%

CNC(=O)c1ccc(N2C(=S)N(c3ccc(C#N)c(C(F)(F)F)c3)C(=O)C23CCC3)cc1F
inactive: Potency [1] | Potency [2] | Potency [10] | Potency [4] | Potency [5] | Potency [6] | Potency [7] | Potency [8]

COc1ccccc1N1CCNCC1
inactive: Potency [1] | Potency [2] | Potency [3] | Potency [4] | Potency [5] | Potency [6] | Potency [7] | Potency [8] | activity, negative = cell killing [9, 11] -16.5% | activity, negative = cell killing [9, 12] -3.17% | activity, negative = cell killing [9, 13] -37.1%

COc1ccc(Cc2nccc3cc(OC)c(OC)cc23)cc1OC
active: Potency [4] 11.2 µM | Potency [6] 25.1 µM
inactive: Potency [7] | Potency [8]

CCOC(=O)C1(c2ccccc2)CCN(CCC(C#N)(c2ccccc2)c2ccccc2)CC1
inactive: Potency [2] | Potency [6] | Potency [7] | Potency [8]

CCC(COC(=O)c1cc(OC)c(OC)c(OC)c1)(c1ccccc1)N(C)C (stereo unspecified)
inactive: Potency [1] | Potency [2] | Potency [4] | Potency [5] | Potency [7] | Potency [8]

CCC(C(N)=O)N1CCCC1=O (stereo unspecified)
inactive: Potency [1] | Potency [2] | Potency [3] | Potency [4] | Potency [5] | Potency [7] | Potency [8] | activity, negative = cell killing [9, 11] -7.31% | activity, negative = cell killing [9, 12] -6.8% | activity, negative = cell killing [9, 13] -24.9%

CC[C@@H](CO)NC(=O)[C@@H]1C=C2c3cccc4[nH]cc(c34)C[C@H]2N(C)C1
inactive: Potency [1] | Potency [2] | Potency [3] | Potency [4] | Potency [5] | Potency [7] | Potency [8] | activity, negative = cell killing [9, 13] 16.5%
